Among the data in the antibiotic and cytotoxicity screens of Wong et al. (2023) are cytotoxicity call values, retold here.

Out of some 39,000 compounds screened, about 3,300 (8.5%) were called active. The full list was thinned out, with actives kept by preference.

This test deals with HepG2. Kind of test: cytotoxicity call (relative viability < 0.9). The note with it: 10 µM.
Consider `C[C@@H]1CN([C@@H](C)CO)C(=O)c2cc(NC(=O)CCCCCC(=O)Nc3ccccc3N)ccc2O[C@@H]1CN(C)S(C)(=O)=O`, for which the cytotoxicity call was “inactive”.

On to `C[C@H](CO)N1C[C@H](C)[C@H](CN(C)C(=O)c2cccnc2)Oc2ncc(-c3ccc(C(=O)N(C)C)cc3)cc2C1=O`, for which the cytotoxicity call was “inactive”.

`C[C@@H]1CN([C@H](C)CO)C(=O)c2cc(NC(=O)CCC(F)(F)F)ccc2O[C@H]1CN(C)S(=O)(=O)c1cn(C)cn1`: the cytotoxicity call was “inactive”.

Consider `C[C@@H]1CCCCO[C@@H](CN(C)CC2CCCCC2)[C@@H](C)CN([C@@H](C)CO)C(=O)c2cc(NC(=O)Nc3ccc(F)cc3)ccc2O1`, for which the cytotoxicity call is “inactive”.

Consider `C[C@H](CO)N1C[C@H](C)[C@H](CN(C)C(=O)Nc2ccc(C(F)(F)F)cc2)Oc2ccc(NC(=O)Nc3ccc4c(c3)OCO4)cc2C1=O`, for which the cytotoxicity call is “inactive”.

For `C[C@H]1CCCCO[C@@H](CN(C)C(=O)Nc2ccc3c(c2)OCO3)[C@@H](C)CN([C@@H](C)CO)C(=O)c2cc(NC(=O)Nc3ccc(F)cc3)ccc2O1`, the cytotoxicity call was “inactive”.

As for `CC1(C)OC(=O)C2(C(=O)O1)[C@@H](c1ccc(-c3cccc(Br)c3)cc1)CC(=O)C[C@H]2c1ccccc1`, the cytotoxicity call was “inactive”.

`C[C@H]1CN([C@@H](C)CO)C(=O)c2cccc(NC(=O)Nc3ccc(C(F)(F)F)cc3)c2O[C@H]1CN(C)Cc1ccc(-c2ccccc2)cc1`: the cytotoxicity call was “inactive”.

As to `Cl.O=C(Nc1ccccc1)OCC(CN1CCCCC1)OC(=O)Nc1ccccc1` (stereo not given), the cytotoxicity call is “active”.

Turning to `C[C@@H]1CN([C@@H](C)CO)C(=O)c2cc(NC(=O)Nc3ccc(C(F)(F)F)cc3)ccc2O[C@@H](C)CCCCO[C@@H]1CN(C)Cc1ccccc1`, the cytotoxicity call was “active”.

Turning to `COc1cccc(S(=O)(=O)N2C[C@@H](O)COC[C@@H]3O[C@@H](CC(=O)N4CCN(C)CC4)CC[C@H]32)c1`, the cytotoxicity call was “inactive”.

With `C[C@H](CO)N1C[C@H](C)[C@H](CN(C)Cc2ccc(Oc3ccccc3)cc2)Oc2ccc(NC(=O)Cn3cnnn3)cc2CC1=O`, the cytotoxicity call was “inactive”.

`C[C@@H]1CN([C@H](C)CO)C(=O)c2cc(NC(=O)C3CCCCC3)ccc2O[C@@H](C)CCCCO[C@H]1CN(C)C(=O)Nc1cccc2ccccc12`: the cytotoxicity call is “inactive”.

On to `C[C@@H]1CN([C@H](C)CO)C(=O)c2cc(NS(=O)(=O)c3ccc(Cl)cc3)ccc2O[C@@H](C)CCCCO[C@@H]1CN(C)Cc1ccccc1`, for which the cytotoxicity call was “inactive”.

In the case of `C[C@@H]1CC[C@@]2(OC1)O[C@H]1C[C@H]3[C@H]4C[C@@H](O)[C@H]5C[C@@H](O[C@@H]6O[C@H](CO)[C@H](O[C@@H]7O[C@H](CO)[C@@H](O)[C@H](O[C@@H]8OC[C@@H](O)[C@H](O)[C@H]8O)[C@H]7O[C@@H]7O[C@H](CO)[C@@H](O[C@@H]8O[C@H](CO)[C@@H](O)[C@H](O)[C@H]8O)[C@H](O)[C@H]7O)[C@H](O)[C@H]6O)[C@H](O)C[C@]5(C)[C@@H]4CC[C@]3(C)[C@H]1[C@@H]2C`, the cytotoxicity call was “active”.

For `C[C@H]1CN([C@@H](C)CO)C(=O)c2cccc(NS(C)(=O)=O)c2O[C@@H]1CN(C)Cc1ccc(C(=O)O)cc1`, the cytotoxicity call was “inactive”.

As for `C[C@@H]1CN([C@@H](C)CO)C(=O)c2cc(C#C[C@@H](C)O)cnc2O[C@H]1CN(C)C(=O)CN1CCOCC1`, the cytotoxicity call was “inactive”.

As for `CCOC(=O)[C@@H](N)Cc1ccccc1`, the cytotoxicity call is “inactive”.

For `Cc1ccc(S(=O)(=O)N(C)C[C@H]2Oc3ccc(NC(=O)CCN4CCOCC4)cc3CC(=O)N([C@H](C)CO)C[C@@H]2C)cc1`, the cytotoxicity call is “inactive”.

Consider `C[C@@H]1CN([C@@H](C)CO)C(=O)Cc2cc(NC(=O)Nc3ccc(F)cc3)ccc2O[C@@H]1CN(C)Cc1ccc(Oc2ccccc2)cc1`, for which the cytotoxicity call is “inactive”.

Turning to `C[C@@H]1CN([C@H](C)CO)C(=O)c2c(c3ccccc3n2C)-c2ccccc2CO[C@@H]1CN(C)C(=O)NC1CCCCC1`, the cytotoxicity call was “inactive”.

On to `C[C@H](CO)N1C[C@H](C)[C@H](CN(C)S(=O)(=O)c2cn(C)cn2)Oc2cc(C3=CCCCC3)ccc2S1(=O)=O`, for which the cytotoxicity call was “inactive”.

Take `Cc1ccc(S(=O)(=O)N(C)C[C@@H]2Oc3ncc(C#CCN(C)C)cc3C(=O)N([C@H](C)CO)C[C@@H]2C)cc1`: the cytotoxicity call was “inactive”.

For the compound `C[C@H]1CCCCO[C@@H](CN(C)Cc2ccc3c(c2)OCO3)[C@@H](C)CN([C@@H](C)CO)C(=O)c2cc(NS(=O)(=O)c3ccccc3)ccc2O1`, the cytotoxicity call was “inactive”.

For `C=CCNC(=O)[C@H]1[C@@H]2C(=O)O[C@@H](c3ccccc3)[C@@H](c3ccccc3)N2[C@@H](c2ccccc2OCCO)[C@]12C(=O)Nc1ccc(C#CC3=CCCCC3)cc12`, the cytotoxicity call is “inactive”.

On to `C[C@H]1CN([C@@H](C)CO)C(=O)c2cc(NC(=O)CCCCCC(=O)Nc3ccccc3N)ccc2O[C@H]1CN(C)CC1CCCCC1`, for which the cytotoxicity call is “active”.

Consider `NCc1cc2ccc(F)cc2[nH]c1=O`, for which the cytotoxicity call was “inactive”.

Regarding `C[C@@H]1CCCCO[C@H](CN(C)C(=O)Nc2ccc(C(F)(F)F)cc2)[C@H](C)CN([C@H](C)CO)C(=O)c2cc(NS(=O)(=O)c3ccc(Cl)cc3)ccc2O1`, the cytotoxicity call is “active”.

With `CN(CCOc1ccc(CC2SC(=O)NC2=O)cc1)c1ccccn1.O=C(O)C=CC(=O)O` (stereo not given), the cytotoxicity call is “active”.

With `C[C@H]1OC(=O)CC[C@@H](O)/C=C/[C@@H](O)[C@@H]1O`, the cytotoxicity call was “inactive”.

Consider `Cc1cc(C)n(-c2nc3c(c(=O)n(CCN4CCOCC4)c(=O)n3C)n2C)n1`, for which the cytotoxicity call is “inactive”.

Turning to `C[C@H]1CCCCO[C@@H](CN(C)CC2CC2)[C@@H](C)CN([C@@H](C)CO)C(=O)c2cc(NC(=O)Nc3ccc(F)cc3)ccc2O1`, the cytotoxicity call was “inactive”.

As to `C[C@@H]1CCCCO[C@H](CN(C)C(=O)Nc2cccc3ccccc23)[C@@H](C)CN([C@@H](C)CO)C(=O)c2cc(NC(=O)C3CCCCC3)ccc2O1`, the cytotoxicity call was “inactive”.

As to `O=C(O[C@@H]1O[C@H]2COC(=O)c3cc(O)c(O)c(O)c3-c3c(cc(O)c(O)c3O)C(=O)O[C@@H]([C@H]1O)[C@@H]2O)c1cc(O)c(O)c(O)c1`, the cytotoxicity call is “inactive”.

Consider `Cc1ccc(S(=O)(=O)Nc2ccc3c(c2)C(=O)N([C@@H](C)CO)C[C@H](C)[C@@H](CN(C)Cc2ccc(Oc4ccccc4)cc2)O3)cc1`, for which the cytotoxicity call was “inactive”.

Regarding `C[C@H](CO)N1C[C@H](C)[C@@H](CN(C)C(=O)Nc2cccc3ccccc23)Oc2ccc(NS(=O)(=O)c3cccs3)cc2CC1=O`, the cytotoxicity call was “inactive”.

Consider `C[C@@H]1CN([C@@H](C)CO)C(=O)c2cc(NC(=O)NC3CCCCC3)ccc2O[C@@H](C)CCCCO[C@H]1CN(C)Cc1ccc(C(=O)O)cc1`, for which the cytotoxicity call was “inactive”.

Turning to `C[C@@H]1CN([C@@H](C)CO)C(=O)Cc2cc(NS(=O)(=O)c3ccccc3)ccc2O[C@@H]1CN(C)S(=O)(=O)c1cn(C)cn1`, the cytotoxicity call was “inactive”.

In the case of `C[C@H](CO)N1C[C@H](C)[C@@H](CN(C)C(=O)NC2CCCCC2)Oc2ccc(NC(=O)Nc3cccc4ccccc34)cc2C1=O`, the cytotoxicity call was “inactive”.

`O=C(CN1CCOCC1)NCC[C@@H]1CC[C@@H](NC(=O)c2ccccc2F)[C@@H](CO)O1`: the cytotoxicity call is “inactive”.

Turning to `C[C@@H]1CN([C@H](C)CO)C(=O)c2cc(NS(=O)(=O)c3cccs3)ccc2O[C@@H]1CN(C)Cc1ccc(-c2ccccc2)cc1`, the cytotoxicity call is “active”.

Consider `C[C@@H]1CN([C@H](C)CO)C(=O)c2cc(NC(=O)Nc3ccc(C(F)(F)F)cc3)ccc2O[C@@H]1CN(C)C(=O)NC1CCCCC1`, for which the cytotoxicity call is “active”.

Consider `C[C@H](CO)N1C[C@H](C)[C@@H](CN(C)Cc2ccc(C(=O)Nc3ccccc3N)cc2)Oc2ccc(NC(=O)Cc3ccccc3)cc2C1=O`, for which the cytotoxicity call was “inactive”.

Take `CCc1cccc(C)c1NC(C)=O`: the cytotoxicity call was “inactive”.

On to `COC(=O)[C@@]12CCC(C)(C)C[C@@H]1[C@@H]1C(=O)C=C3[C@]4(C)C=C(C#N)C(=O)C(C)(C)[C@H]4CC[C@]3(C)[C@@]1(C)CC2`, for which the cytotoxicity call is “active”.

`C[C@@H]1CN([C@H](C)CO)C(=O)c2cc(NC(=O)Nc3ccc(C(F)(F)F)cc3)ccc2O[C@@H]1CN(C)C(=O)Nc1ccc(F)cc1`: the cytotoxicity call is “active”.

On to `C[C@H](CO)N1C[C@H](C)[C@@H](CN(C)Cc2ccc(-c3ccccc3)cc2)Oc2ccc(NC(=O)c3ccncc3)cc2CC1=O`, for which the cytotoxicity call is “inactive”.

Regarding `C[C@@H]1CN([C@@H](C)CO)C(=O)c2cc(NS(=O)(=O)c3ccc(Cl)cc3)ccc2O[C@@H](C)CCCCO[C@H]1CN(C)C(=O)Cc1ccccc1`, the cytotoxicity call is “inactive”.

For `CC(C)(C)C(=O)Nc1c[nH]c(=O)[nH]c1=O`, the cytotoxicity call was “inactive”.

For the compound `Clc1ccc(COC(Cn2ccnc2)c2ccc(Cl)cc2Cl)cc1.O=[N+]([O-])O` (stereo not given), the cytotoxicity call is “active”.

In the case of `C[C@@H]1CCCCO[C@H](CN(C)CC2CC2)[C@@H](C)CN([C@H](C)CO)C(=O)c2cc(NC(=O)Cc3ccccc3)ccc2O1`, the cytotoxicity call is “inactive”.

For `C[C@@H]1CN([C@@H](C)CO)C(=O)c2cc(NC(=O)NC3CCCCC3)ccc2O[C@@H](C)CCCCO[C@H]1CN(C)CC1CCCCC1`, the cytotoxicity call is “active”.

Consider `C[C@@H]1CN([C@@H](C)CO)C(=O)c2cccc(NC(=O)Nc3ccc(F)cc3)c2O[C@H]1CN(C)Cc1ccc(Oc2ccccc2)cc1`, for which the cytotoxicity call was “inactive”.

For `CCCN(C)C[C@H]1OCCCC[C@@H](C)Oc2ccc(NC(=O)Cc3ccccc3)cc2C(=O)N([C@H](C)CO)C[C@H]1C`, the cytotoxicity call was “inactive”.

As for `CC(CC(=O)C1OC1(C)C)C1C(=O)CC2(C)C3=CCC4C(C)(C)C(OC5OCC(O)C(O)C5O)CCC45CC35C(O)CC12C` (stereo not given), the cytotoxicity call was “active”.

`C[C@@H]1CCCCO[C@@H](CN(C)S(=O)(=O)c2ccc(Cl)cc2)[C@H](C)CN([C@@H](C)CO)C(=O)c2cc(NC(=O)Nc3ccc(C(F)(F)F)cc3)ccc2O1`: the cytotoxicity call was “inactive”.

For the compound `COc1ccc(S(=O)(=O)Nc2ccc3c(c2)C(=O)N([C@H](C)CO)C[C@H](C)[C@H](CN(C)C(=O)Nc2ccc(F)cc2)OCCCC[C@@H](C)O3)cc1`, the cytotoxicity call is “inactive”.

Regarding `COc1ccccc1C#Cc1ccc2c(c1)O[C@H](CN(C)Cc1cccnc1)[C@H](C)CN([C@H](C)CO)S2(=O)=O`, the cytotoxicity call was “inactive”.

On to `NC[C@H]1OB(O)c2c(OCCCO)cccc21`, for which the cytotoxicity call is “inactive”.

For `CSCC[C@H](NC(=O)[C@@H](N)Cc1c[nH]c2ccccc12)C(=O)N[C@@H](CC(=O)O)C(=O)N[C@@H](Cc1ccccc1)C(N)=O`, the cytotoxicity call is “inactive”.

Turning to `COc1ccc(S(=O)(=O)Nc2ccc3c(c2)C(=O)N([C@H](C)CO)C[C@H](C)[C@H](CN(C)C(=O)C2CCCCC2)OCCCC[C@H](C)O3)cc1`, the cytotoxicity call was “active”.

Turning to `C[C@@H]1CCCCO[C@@H](CN(C)C(=O)CCCN(C)C)[C@@H](C)CN([C@@H](C)CO)C(=O)c2cc(NC(=O)Nc3ccc(C(F)(F)F)cc3)ccc2O1`, the cytotoxicity call was “inactive”.

Turning to `Cc1ccc(S(=O)(=O)Nc2ccc3c(c2)C(=O)N([C@H](C)CO)C[C@H](C)[C@@H](CN(C)C(=O)Nc2ccc(C(F)(F)F)cc2)OCCCC[C@H](C)O3)cc1`, the cytotoxicity call was “inactive”.

In the case of `COc1ccc(NC(=O)Nc2ccc3c(c2)CC(=O)N([C@H](C)CO)C[C@H](C)[C@@H](CN(C)Cc2ccc(C(=O)Nc4ccccc4N)cc2)O3)cc1`, the cytotoxicity call is “inactive”.

In the case of `O=C(O)c1ccc2[nH]cnc2n1`, the cytotoxicity call was “inactive”.

Take `C[C@H]1CCCCO[C@@H](CN(C)C(=O)NC2CCCCC2)[C@@H](C)CN([C@@H](C)CO)C(=O)c2cc(NS(=O)(=O)c3ccc(Cl)cc3)ccc2O1`: the cytotoxicity call was “inactive”.

Turning to `COc1cccc(S(=O)(=O)N2C[C@@H](O)COC[C@H]3O[C@@H](CC(=O)N4CCN(c5ccccc5)CC4)CC[C@@H]32)c1`, the cytotoxicity call is “inactive”.

As to `CC1OC(OC2C(Oc3cc(O)c4c(=O)cc(-c5ccc(O)cc5)oc4c3)OC(CO)C(O)C2O)C(O)C(O)C1O` (stereo not given), the cytotoxicity call is “inactive”.
